Reference: the supplement of paper PMC6555819

Experiments:
Test in all cases: PBM binding z-score (relative to random genomic background probes); higher = stronger binding; sequences stand for … in GC…GCGATTGACAGCGTAGAATGAAGG
[1] = test system: FXR:RXRa (NR concentration 270 nM, RXRa partner concentration 90 nM)
Method in brief: (§1)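 Ligand-free nuclear receptor dimers were bound for 1 h to custom Agilent 4×180K protein-binding microarrays. Detection used antibodies against each partner (one per run). Binding z-scores rest on regression-normalized fluorescence, with random background probes as the reference.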

[2] = test system: LXRa:RXRa (NR concentration 270 nM, RXRa partner concentration 90 nM)
Method in brief: as §1

[3] = test system: LXRa homodimer (NR concentration 270 nM)
Method in brief: as §1

[4] = test system: LXRb:RXRa (NR concentration 270 nM, RXRa partner concentration 90 nM)
Method in brief: as §1

[5] = test system: LXRb homodimer (NR concentration 270 nM)
Method in brief: as §1

[6] = test system: PPARa:RXRa (NR concentration 270 nM, RXRa partner concentration 90 nM)
Method in brief: as §1

[7] = test system: PPARg:RXRa (NR concentration 180 nM, RXRa partner concentration 90 nM)
Method in brief: as §1

[8] = test system: PPARg:RXRa 270nM:90nM, anti-RXR (NR concentration 270 nM, RXRa partner concentration 90 nM)
Method in brief: as §1

[9] = test system: PPARg:RXRa 30nM:10nM, anti-RXR (NR concentration 30 nM, RXRa partner concentration 10 nM)
Method in brief: as §1

[10] = test system: PPARg:RXRa 90nM:30nM, anti-RXR (NR concentration 90 nM, RXRa partner concentration 30 nM)
Method in brief: as §1

CAAACTAGGTCACAGAGTTCAAAGTCCGTGCGTA
PBM binding z-score [1]: 6.27 | PBM binding z-score [2]: 6.12 | PBM binding z-score [3]: 7.46 | PBM binding z-score [4]: 4.98 | PBM binding z-score [5]: 0.834 | PBM binding z-score [6]: 6.05 | PBM binding z-score [7]: 9.65 | PBM binding z-score [8]: 7.78 | PBM binding z-score [9]: 6.58 | PBM binding z-score [10]: 8.06

ACTTACGGGTCATCGAGGTTATAGCACGCGTATA
PBM binding z-score [1]: 6.76 | PBM binding z-score [2]: 4.95 | PBM binding z-score [3]: 0.924 | PBM binding z-score [4]: 4.29 | PBM binding z-score [5]: 0.569 | PBM binding z-score [6]: 5.8 | PBM binding z-score [7]: 5.44 | PBM binding z-score [8]: 5.54 | PBM binding z-score [9]: 2.13 | PBM binding z-score [10]: 4.43

CCTCACGGGTCACTGACAGGTTATAGCATTTGGA
PBM binding z-score [1]: 4.72 | PBM binding z-score [2]: 3.72 | PBM binding z-score [3]: 0.511 | PBM binding z-score [4]: 3.24 | PBM binding z-score [5]: -0.196 | PBM binding z-score [6]: 4.66 | PBM binding z-score [7]: 3.37 | PBM binding z-score [8]: 3.34 | PBM binding z-score [9]: 0.625 | PBM binding z-score [10]: 1.85

GATACAGGGTCAGCTGGAGGCCAGAGTATGGAAA
PBM binding z-score [1]: 5.07 | PBM binding z-score [2]: 2.76 | PBM binding z-score [3]: -0.49 | PBM binding z-score [4]: 2.38 | PBM binding z-score [5]: -0.887 | PBM binding z-score [6]: 4.47 | PBM binding z-score [7]: 3.91 | PBM binding z-score [8]: 3.62 | PBM binding z-score [9]: 1.24 | PBM binding z-score [10]: 2.49

CAAACTAGGTCACAGAGGTCATAGTCCGTGCGTA
PBM binding z-score [1]: 6.73 | PBM binding z-score [2]: 6.13 | PBM binding z-score [3]: 6.94 | PBM binding z-score [4]: 5.6 | PBM binding z-score [5]: 1.6 | PBM binding z-score [6]: 6.22 | PBM binding z-score [7]: 10 | PBM binding z-score [8]: 8 | PBM binding z-score [9]: 7.14 | PBM binding z-score [10]: 7.77

CAAACTAGGACACCGGAAGGTCAAAGTCCGCATG
PBM binding z-score [1]: 3.19 | PBM binding z-score [2]: 3.23 | PBM binding z-score [3]: 3.38 | PBM binding z-score [4]: 3.19 | PBM binding z-score [5]: 0.695 | PBM binding z-score [6]: 4.46 | PBM binding z-score [7]: 4.72 | PBM binding z-score [8]: 4.54 | PBM binding z-score [9]: 1.9 | PBM binding z-score [10]: 3.7

AATACAGGGTCACTAGGCCAGTGTAGGTACGAAT
PBM binding z-score [1]: 5.94 | PBM binding z-score [2]: 5.39 | PBM binding z-score [3]: 1.08 | PBM binding z-score [4]: 3.91 | PBM binding z-score [5]: 0.765 | PBM binding z-score [6]: 5.69 | PBM binding z-score [7]: 7.83 | PBM binding z-score [8]: 6.59 | PBM binding z-score [9]: 3.05 | PBM binding z-score [10]: 5.85

CGTCCAAGGTCAATGCTAGGTCAGTGACAGCATT
PBM binding z-score [1]: 6.74 | PBM binding z-score [2]: 5.78 | PBM binding z-score [3]: 2.73 | PBM binding z-score [4]: 4.19 | PBM binding z-score [5]: 1.14 | PBM binding z-score [6]: 5.31 | PBM binding z-score [7]: 4.11 | PBM binding z-score [8]: 4.64 | PBM binding z-score [9]: 1.38 | PBM binding z-score [10]: 3.44

GCTTACGGGTCAAATGTTATAGCATGAATAGAAT
PBM binding z-score [1]: 6.7 | PBM binding z-score [2]: 4.31 | PBM binding z-score [3]: 0.0219 | PBM binding z-score [4]: 4.11 | PBM binding z-score [5]: 0.827 | PBM binding z-score [6]: 5.85 | PBM binding z-score [7]: 6.74 | PBM binding z-score [8]: 6.08 | PBM binding z-score [9]: 3.81 | PBM binding z-score [10]: 5.84

ATCTCTAAGTAACCAAGTTCAGTGAATGCCGAAC
PBM binding z-score [1]: 0.436 | PBM binding z-score [2]: 0.569 | PBM binding z-score [3]: 0.843 | PBM binding z-score [4]: 0.518 | PBM binding z-score [5]: 0.349 | PBM binding z-score [6]: 0.397 | PBM binding z-score [7]: -0.15 | PBM binding z-score [8]: 0.228 | PBM binding z-score [9]: 0.371 | PBM binding z-score [10]: 0.352

ATACCAAGGTGATCCTGAGGTCGTTGATACTAAC
PBM binding z-score [1]: 2.37 | PBM binding z-score [2]: 2.1 | PBM binding z-score [3]: 0.935 | PBM binding z-score [4]: 1.98 | PBM binding z-score [5]: 0.354 | PBM binding z-score [6]: 2.1 | PBM binding z-score [7]: 0.744 | PBM binding z-score [8]: 0.547 | PBM binding z-score [9]: 0.147 | PBM binding z-score [10]: 0.197

TCTCGGAGGACACGTAGGTCAGAGCTTTCCAGAG
PBM binding z-score [1]: 0.6 | PBM binding z-score [2]: 0.395 | PBM binding z-score [3]: -0.0787 | PBM binding z-score [4]: 0.22 | PBM binding z-score [5]: -0.976 | PBM binding z-score [6]: 1.09 | PBM binding z-score [7]: 0.109 | PBM binding z-score [8]: 1.13 | PBM binding z-score [9]: 2.08 | PBM binding z-score [10]: 1.61

CTACCAAGGTTAACAAGGTCGTTGATTACTATTC
PBM binding z-score [1]: 2.61 | PBM binding z-score [2]: 3.3 | PBM binding z-score [3]: 1.09 | PBM binding z-score [4]: 2.89 | PBM binding z-score [5]: 0.472 | PBM binding z-score [6]: 3.28 | PBM binding z-score [7]: 1.03 | PBM binding z-score [8]: 1.76 | PBM binding z-score [9]: 0.841 | PBM binding z-score [10]: 1.46

ATCTCTAGGTAACCAAGTTCAGTGACTGCCGAAC
PBM binding z-score [1]: 0.544 | PBM binding z-score [2]: 1.09 | PBM binding z-score [3]: 1.07 | PBM binding z-score [4]: 0.872 | PBM binding z-score [5]: 0.838 | PBM binding z-score [6]: 1.24 | PBM binding z-score [7]: 0.732 | PBM binding z-score [8]: 1.15 | PBM binding z-score [9]: 0.402 | PBM binding z-score [10]: 0.958

CGTCCCAGGTCAAGGTCAGTGAAAGAGACTCGAA
PBM binding z-score [1]: 6.02 | PBM binding z-score [2]: 4.67 | PBM binding z-score [3]: 1.45 | PBM binding z-score [4]: 3.68 | PBM binding z-score [5]: 0.553 | PBM binding z-score [6]: 5 | PBM binding z-score [7]: 4.32 | PBM binding z-score [8]: 4.51 | PBM binding z-score [9]: 1.14 | PBM binding z-score [10]: 3.02

ACCGAAAGGTCGAGGTGAGTATAGAGAAAGGGAA
PBM binding z-score [1]: 4.42 | PBM binding z-score [2]: 3.23 | PBM binding z-score [3]: -0.000757 | PBM binding z-score [4]: 2.69 | PBM binding z-score [5]: 0.235 | PBM binding z-score [6]: 4.71 | PBM binding z-score [7]: 3.28 | PBM binding z-score [8]: 3.78 | PBM binding z-score [9]: 1.22 | PBM binding z-score [10]: 2.51

ATACCAAGGTGATCGTAAGGTCGTTGATACTAAC
PBM binding z-score [1]: 2.06 | PBM binding z-score [2]: 1.46 | PBM binding z-score [3]: 0.729 | PBM binding z-score [4]: 1.42 | PBM binding z-score [5]: -0.157 | PBM binding z-score [6]: 1.71 | PBM binding z-score [7]: 0.613 | PBM binding z-score [8]: 0.737 | PBM binding z-score [9]: 0.111 | PBM binding z-score [10]: 0.398

ACTATTAGTTGAGACGAGTGCAACCGATAGGTTG
PBM binding z-score [1]: -0.26 | PBM binding z-score [2]: -0.238 | PBM binding z-score [3]: -0.221 | PBM binding z-score [4]: -0.356 | PBM binding z-score [5]: -0.0624 | PBM binding z-score [6]: -0.254 | PBM binding z-score [7]: 0.511 | PBM binding z-score [8]: 0.0303 | PBM binding z-score [9]: -0.299 | PBM binding z-score [10]: -0.303

TAGAGTAGGTTAGGGGCATTCAGAATGGCGTCGA
PBM binding z-score [1]: 0.854 | PBM binding z-score [2]: 0.929 | PBM binding z-score [3]: 0.289 | PBM binding z-score [4]: 1.66 | PBM binding z-score [5]: 2.45 | PBM binding z-score [6]: 2.24 | PBM binding z-score [7]: 2.29 | PBM binding z-score [8]: 3.01 | PBM binding z-score [9]: 1.48 | PBM binding z-score [10]: 2.6

CCTACTGGCCCAAGGTCATTGATCAGTCAAAGCA
PBM binding z-score [1]: 2.91 | PBM binding z-score [2]: 3.24 | PBM binding z-score [3]: 2 | PBM binding z-score [4]: 3.52 | PBM binding z-score [5]: 0.491 | PBM binding z-score [6]: 3.62 | PBM binding z-score [7]: 0.964 | PBM binding z-score [8]: 2.19 | PBM binding z-score [9]: 0.438 | PBM binding z-score [10]: 1.29

AATAAAGGGTCACTAGGCCAGAGTAGGTACGAAT
PBM binding z-score [1]: 6.74 | PBM binding z-score [2]: 5.35 | PBM binding z-score [3]: 1.44 | PBM binding z-score [4]: 4.42 | PBM binding z-score [5]: 1.27 | PBM binding z-score [6]: 6.36 | PBM binding z-score [7]: 8.19 | PBM binding z-score [8]: 6.96 | PBM binding z-score [9]: 3.48 | PBM binding z-score [10]: 6.22

CCGACTGGCGCAAGGTTACCATAACGCACAGCCA
PBM binding z-score [1]: 0.175 | PBM binding z-score [2]: 0.561 | PBM binding z-score [3]: -0.255 | PBM binding z-score [4]: 0.645 | PBM binding z-score [5]: -0.776 | PBM binding z-score [6]: 0.766 | PBM binding z-score [7]: 0.701 | PBM binding z-score [8]: -0.0732 | PBM binding z-score [9]: -0.409 | PBM binding z-score [10]: -0.61

TGTCAAAGTTCAAGGGTAACGTAAGTATCCACAC
PBM binding z-score [1]: 6.24 | PBM binding z-score [2]: 6.1 | PBM binding z-score [3]: 3.43 | PBM binding z-score [4]: 3.73 | PBM binding z-score [5]: 0.957 | PBM binding z-score [6]: 5.25 | PBM binding z-score [7]: 8.36 | PBM binding z-score [8]: 7.5 | PBM binding z-score [9]: 5.26 | PBM binding z-score [10]: 7.05
